From PubChem BioAssay come the findings set out here.

Experiment [1] can be described thus: inhibitors of TNFa-induced NFkB p65 translocation, primary screen, imaging, HUVEC, MLSMR starter and 10KST1 sets (AID 438;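 active means inhibition above 20% together with a positive visual image hit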;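 further: compound added about 3h40 before a 20 min TNFalpha stimulation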;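 on inhibition: signal is the nuclear over cytoplasmic p65 intensity ratio per well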). The note with it: HUVEC TNFa-induced p65 nuclear translocation; cell count: measured here: nuclei count (cytotoxicity indicator), at 2.08 µM; inhibition: at 2 µM, stronger effect = higher value, 0% TNFa-plus-vehicle, 100% no-TNFa wells.
The nature of experiment [2]: inhibitors of mutant huntingtin aggregation, primary screen, imaging, exon1htt(103Q)mCFP cells, high-content imaging (AID 483;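 active means visual image review flags a hit and inhibition of aggregation exceeds 20%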;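 further: compound exposure lasted 3 days before fixation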;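 on nuclei count: percent of the per-plate median nuclei count of sample wells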). The note with it: exon1htt(103Q)mCFP cell line, aggregate imaging, at 2 µM; inhibition of aggregation: stronger effect = higher value; nuclei count: measured here: cell count, toxicity.
Experiment [3] can be described thus: inhibitors of E-selectin induction by TNFa, primary screen, imaging, HUVEC, immunofluorescence, MLSMR starter and 10KST1 sets (AID 487;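 active means visually confirmed hit in the image check and inhibition above 20%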;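 on inhibition: signal is fraction of cell area covered by stained E-selectin grains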;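 on nuclei count: 100% = median nuclei count of all wells on the same plate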). The note with it: HUVEC TNFalpha-induced E-selectin immunofluorescence imaging, at 2 µM; inhibition: stronger effect = higher value; nuclei count: measured here: cell number, toxicity.
Experiment [4] can be described thus: DUSP6 inhibitors restoring Erk phosphorylation by chemical complementation, primary imaging in DUSP6-transfected HeLa (AID 609;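 active means compounds giving at least 50% inhibition in the cell-based MKP-3 phosphatase rescue imaging test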;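 on inhibition: phospho-Erk level distribution per well compared with pooled transfected vehicle control wells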). The conditions noted are these: HeLa MKP-3 transfected, phospho-Erk imaging KS statistic, at 10 µM, cells stimulated with TPA for 15 min.
The target in experiment [5] is Dual specificity protein phosphatase 6 (Homo sapiens) (UniProt Q16828). The experiment is described as above. The conditions noted are these: HeLa MKP-3 transfected, phospho-Erk imaging KS statistic; at 10 µM; stronger effect = higher value; cells stimulated with TPA for 15 min.
Chain of Dual specificity protein phosphatase 6 (Homo sapiens) (Q16828 whole entry, looked up): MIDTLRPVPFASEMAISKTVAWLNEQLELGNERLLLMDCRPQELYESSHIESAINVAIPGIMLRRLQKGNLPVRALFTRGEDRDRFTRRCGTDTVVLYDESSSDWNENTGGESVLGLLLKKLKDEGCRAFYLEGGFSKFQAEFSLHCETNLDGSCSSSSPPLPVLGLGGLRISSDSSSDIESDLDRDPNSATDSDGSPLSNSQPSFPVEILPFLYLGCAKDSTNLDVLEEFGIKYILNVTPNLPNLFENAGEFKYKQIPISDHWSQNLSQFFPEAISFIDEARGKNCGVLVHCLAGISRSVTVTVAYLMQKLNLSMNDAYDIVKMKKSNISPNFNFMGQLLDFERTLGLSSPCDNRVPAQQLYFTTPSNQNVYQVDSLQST
The target of experiment [6] is Voltage-gated potassium channel subunit beta-2 (Rattus norvegicus) (UniProt P62483). Kind of experiment: KvBeta enzyme negative modulators, primary screen, biochemical, NADPH fluorescence (AID 622;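 active means fluorescence slope higher than the sample average by over 3 SD, cut at about -0.22 in these data, passing the limit was not always enough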;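 further: slope of raw intensity against log time taken from 70 to 1610 s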). The note with it: recombinant KvBeta, 4-cyanobenzaldehyde reduction, at 10 µM, stronger effect = higher value.
Chain of Voltage-gated potassium channel subunit beta-2 (Rattus norvegicus) (P62483 whole entry, looked up): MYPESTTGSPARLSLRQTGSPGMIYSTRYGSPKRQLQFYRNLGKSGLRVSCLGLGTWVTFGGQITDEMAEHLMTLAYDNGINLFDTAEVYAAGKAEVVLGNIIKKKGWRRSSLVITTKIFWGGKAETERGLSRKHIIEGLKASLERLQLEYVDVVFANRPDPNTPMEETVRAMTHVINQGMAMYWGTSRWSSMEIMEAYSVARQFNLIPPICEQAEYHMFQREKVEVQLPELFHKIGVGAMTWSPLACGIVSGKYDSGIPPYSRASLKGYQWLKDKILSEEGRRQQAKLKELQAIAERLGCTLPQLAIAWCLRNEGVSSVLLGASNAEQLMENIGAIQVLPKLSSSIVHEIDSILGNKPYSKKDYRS
Experiment [7] has the same target. The experiment is described as follows: KvBeta positive modulators, primary screen, biochemical, NADPH fluorescence (AID 623;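 active means NADPH fluorescence slope more negative than the mean of all samples by about 3 SD, 99.7% confidence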;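 further: fluorescence intensity change per second fitted from 20 to 320 s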). The conditions noted are these: Recombinant KvBeta, NADPH fluorescence decrease slope, 10 min; at 10 µM; stronger effect = lower value.
Experiment [8] deals with Alpha-2C adrenergic receptor (Homo sapiens) (UniProt P18825). The experiment is described as follows: modulators of alpha2C/GIRK thallium flux, primary screen, cell-based, HEK293 alpha2C/GIRK1/2 (AID 624;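 active means fluorescence slope after compound addition differing from the mean of all screened samples at 99.7% confidence, in either direction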;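 further: slope of fluorescence ratio to pre-addition baseline per second over 15 to 24 s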). The conditions noted are these: thallium flux BTC fluorescence, at 10 µM, actives lie on both sides.
Chain of Alpha-2C adrenergic receptor (Homo sapiens) (P18825 whole entry, looked up): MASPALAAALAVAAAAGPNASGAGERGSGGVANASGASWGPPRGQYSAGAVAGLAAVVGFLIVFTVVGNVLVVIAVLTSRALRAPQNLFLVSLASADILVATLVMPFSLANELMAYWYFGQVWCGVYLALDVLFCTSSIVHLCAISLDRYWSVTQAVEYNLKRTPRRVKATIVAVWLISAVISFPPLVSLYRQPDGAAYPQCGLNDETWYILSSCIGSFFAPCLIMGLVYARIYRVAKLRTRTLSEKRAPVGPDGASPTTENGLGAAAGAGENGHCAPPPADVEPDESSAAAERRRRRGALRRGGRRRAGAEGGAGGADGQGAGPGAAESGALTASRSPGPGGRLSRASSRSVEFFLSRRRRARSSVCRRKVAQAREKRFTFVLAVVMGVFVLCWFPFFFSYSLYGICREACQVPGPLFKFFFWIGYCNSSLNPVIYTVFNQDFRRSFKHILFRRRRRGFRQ
Experiment [9] can be described thus: inhibitors of larval lipid processing in zebrafish, primary screen, whole organism, PED6 fluorescence, gall bladder and intestine (AID 686;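 active means a full or partial loss of lipid-probe fluorescence in the fish gall bladder, intestine or both, judged by eye; inactive means no fluorescence loss, or compound toxic to the fish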;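 further: larvae 5 to 7 days old with five fish per well; signal comes from phospholipase A2 cleavage of quenched PED6 carried via bile; overnight exposure to compound and PED6 before scoring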). The conditions noted are these: Zebrafish larvae PED6 lipid processing, fluorescence scoring; screened at 20 µM (by protocol).
A short description of experiment [10]: inhibitors of Chlamydomonas gravitaxis, primary screen, whole organism, Chlamydomonas reinhardtii, WT vs cilia-less mutant, absorbance, 96-well (AID 463189).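 Further: 0% = wild type cc124 cells in DMSO and 100% = ciliumless bld1 mutant cells.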 The note with it: OD600 absorbance, 2 days, at 10 µM, stronger effect = higher value.
Experiment [11] in a line: inhibitors of Sendai virus-induced IRF3 signaling, primary screen, TLR/RLR signaling modifier project, cell-based, Sendai virus stimulus, luciferase, 10K MLSCN set (AID 602276;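 active means inhibition at or above 50% at 10 µM; inactive means inhibition below 50%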;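 further: firefly luciferase from ISG56 promoter only with Renilla not read in this screen; 0% = Sendai virus plus DMSO and 100% = medium plus DMSO without virus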). The note with it: HEK293 RL24 IRF3 luciferase reporter, at 10 µM, stronger effect = higher value.
Experiment [12] can be described thus: inhibitors of poly I:C-induced TLR3 signaling, primary screen, cell-based, poly I:C stimulus, luciferase, 10K MLSCN set (AID 602277;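 active means inhibition of the reporter signal at or above 50%; inactive means inhibition below 50%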). The note with it: HEK293-TLR3 RL24 IRF3 luciferase reporter, at 10 µM, stronger effect = higher value. A general note: A reporter such as luciferase makes a cellular process visible.
[13] abbreviates: measured here: cell density z-score.
Where [14] appears, read: measured here: nuclear c-Myc green intensity z-score.
Where [15] appears, read: measured here: nuclear pErk red intensity z-score, stronger effect = higher value.

Structures are written as SMILES. “And” between values parts separate entries of the source, which are not always exact repeats. Equal entries are not always repeated. The source made the active and inactive calls.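 How the source made its calls, unless noted: active means inhibition at or above 50% relative to wild type and mutant plate controls; inactive means inhibition below 50%.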

What is called inhibition is the drop in the measured response relative to a control, in per cent. For the compound `O=C1NC(c2cccs2)Nc2ccccc21` (stereo not given), the cell count in experiment [1] was determined as 600. Moreover, the inhibition in experiment [1] is -16.1% (inactive); in experiment [3], -3.3% (inactive); in experiment [5], 1.12% (inactive); in [10] it was 15.5% (inactive); in experiment [11], -3% (inactive); in [12], 0.34% (inactive). The inhibition of aggregation in experiment [2] was 14.1% (inactive). Besides, the nuclei count in [2] worked out at 130%; in [3], 140%. Also, the figures for the z-score in experiment [4] (setting [13]), in [4] (setting [14]) and in experiment [4] (setting [15]) were -1.25, -1.7 and 1.79, respectively. Also, the fluorescence slope in experiment [6] was -0.292 (inactive). Besides, the NADPH fluorescence slope in experiment [7] was -3.3e-05 (inactive). Further, the slope in [8] was 0.00756 (inactive). The call in experiment [9] was inactive.

Regarding `COc1ccc(C2=Nn3c(nnc3-c3ccccc3)SC2)cc1OC`, the cell count in experiment [1] came out at 523. The inhibition in [1] was -5.5% (inactive); in experiment [3], -126% (inactive); in experiment [5] it was -11.5% (inactive); in [10] it was 2.7% (inactive); in experiment [11], 25% (inactive); in experiment [12] it was 40.2% (inactive). In experiment [2], the inhibition of aggregation was -6.6% (inactive). The values for the nuclei count in [2] and in [3] were 92.4% and 132%, respectively. For the same compound, the z-score is -0.336 in experiment [4] (setting [13]), 0.955 in [4] (setting [14]) and 0.104 in experiment [4] (setting [15]). Also, the fluorescence slope in experiment [6] was -0.413 (inactive). Also, the NADPH fluorescence slope in experiment [7] is -0.000132 (inactive). Besides, the slope in experiment [8] was 0.00597 (inactive). Also, the compound was called inactive in experiment [9].

For `CC(=O)[C@H]1CC[C@H]2[C@@H]3CCC4=CC(=O)CC[C@]4(C)[C@H]3[C@H](O)C[C@]12C`, in experiment [1], the cell count was determined as 603. For the same compound, the inhibition in experiment [1] was -11.5% (inactive); in [3] it was -156% (inactive); in experiment [5] it was 7.39% (inactive); in [10], -5.96% (inactive); in experiment [11], -13.1% (inactive); in experiment [12], -16.3% (inactive). In experiment [2], the inhibition of aggregation is 8.3% (inactive). Besides, the nuclei count in experiment [2] was 112%; in experiment [3] it was 135%. Moreover, the z-score was 1.17 in experiment [4] (setting [13]), 0.758 in experiment [4] (setting [14]) and -0.978 in [4] (setting [15]). For the same compound, in experiment [6], the fluorescence slope is -0.485 (inactive). The NADPH fluorescence slope in experiment [7] was 4.5e-06 (inactive). In addition, the slope in [8] was 0.00386 (inactive). Also, the result in experiment [9] was inactive.

As to `CC(C)(C)n1cnc2cc(NS(=O)(=O)c3ccc(Br)cc3)ccc21`, in experiment [1], the cell count is 543. In addition, the inhibition is -1.5% (inactive) in experiment [1]; -37% (inactive) in experiment [3]; -5.26% (inactive) in [5]; -15% (inactive) in experiment [10]; 15.5% (inactive) in [11]; 13.8% (inactive) in [12]. In addition, the inhibition of aggregation in experiment [2] is -9.9% (inactive). Further, the values for the nuclei count in experiment [2] and in experiment [3] were 99.9% and 108%, respectively. Further, the z-score in experiment [4] (setting [13]) is 0.246; in [4] (setting [14]) it was 1.31; in experiment [4] (setting [15]) it was -0.322. Besides, the fluorescence slope in [6] was -0.373 (inactive). Further, the NADPH fluorescence slope in experiment [7] was 2.9e-05 (inactive). Further, the slope in experiment [8] is 0.00461 (inactive). Moreover, the compound was classed as inactive in experiment [9].

With `c1ccc(SCc2nc3ccccc3[nH]2)nc1`, the cell count in experiment [1] was 407. Besides, the inhibition in experiment [1] was -12.9% (inactive); in experiment [3], -65.1% (inactive); in experiment [5] it was 9.39% (inactive); in experiment [10], 13.1% (inactive); in [11] it was -49.8% (inactive); in experiment [12], -119% (inactive). For the same compound, the inhibition of aggregation in experiment [2] was -9.8% (inactive). The nuclei count in experiment [2] amounted to 107%; in experiment [3], 119%. The figures for the z-score in experiment [4] (setting [13]), in experiment [4] (setting [14]) and in experiment [4] (setting [15]) were 0.727, 0.54 and -0.488, respectively. Also, the fluorescence slope in experiment [6] is -0.624 (inactive). Further, the NADPH fluorescence slope in experiment [7] is -2.9e-05 (inactive). Besides, the slope in [8] was 0.00427 (inactive). Also, the outcome in experiment [9] was “inactive; toxic”.

Consider `CC[N+](C)(C)c1cccc(O)c1`, for which the cell count in experiment [1] stood at 610. The inhibition in experiment [1] is -6.9% (inactive); in experiment [3] it was -108% (inactive); in [5] it was 3.45% (inactive); in experiment [10] it was 6.97% (inactive) and -3.25% (inactive); in experiment [11], 16.5% (inactive); in [12], 38.2% (inactive). Also, the inhibition of aggregation in experiment [2] was 10.2% (inactive). Further, the nuclei count in experiment [2] stood at 102%; in experiment [3] it was 130%. The z-score in [4] (setting [13]) was -0.368; in experiment [4] (setting [14]), -0.0907; in [4] (setting [15]), -0.21. Moreover, in experiment [6], the fluorescence slope is -0.492 (inactive). In addition, the NADPH fluorescence slope in experiment [7] is -5.2e-05 (inactive). Besides, the slope in [8] is 0.00476 (inactive). Besides, the outcome in experiment [9] was inactive.

Regarding `Oc1ccc(/C=C/c2cc(O)cc(O)c2)cc1`, the cell count in experiment [1] was determined as 597. Further, the inhibition in experiment [1] is 2.2% (inactive); in [3], -78% (inactive); in experiment [5] it was 14.6% (inactive); in experiment [10], 3.52% (inactive) and 10.8% (inactive); in experiment [11] it was -39.2% (inactive); in experiment [12] it was -231% (inactive). In [2], the inhibition of aggregation was 6% (inactive). The nuclei count was 98.6% in experiment [2] and 118% in experiment [3]. The values for the z-score in [4] (setting [13]), in experiment [4] (setting [14]) and in experiment [4] (setting [15]) were -1.5, -0.867 and 1.21, respectively. Also, the fluorescence slope in [6] was -0.411 (inactive). Also, the NADPH fluorescence slope in experiment [7] was -0.000101 (inactive). Further, the slope in experiment [8] is 0.00434 (inactive). Also, in experiment [9], the result was inactive.

Turning to `CC(=Nc1ccc(C)c(C)c1)C1=C(O)CCC1=O`, in experiment [1], the cell count is 616. In addition, the inhibition in [1] is -14.9% (inactive); in [3] it was -30.7% (inactive); in experiment [5] it was 4.72% (inactive); in experiment [10], 2.51% (inactive); in [11] it was -16.6% (inactive); in experiment [12], -35.9% (inactive). The inhibition of aggregation in experiment [2] is 30.6% (inactive). In addition, the nuclei count in experiment [2] came out at 87.4%; in [3], 143%. Also, the z-score in [4] (setting [13]) was 0.598; in experiment [4] (setting [14]), -0.724; in [4] (setting [15]), 0.505. Moreover, the fluorescence slope in experiment [6] is -0.423 (inactive). Moreover, the NADPH fluorescence slope in [7] was -4.1e-05 (inactive). Further, the slope in [8] was 0.00609 (inactive). For the same compound, the compound was called inactive in [9].

As for `CCN(CC)c1ccc(-c2nn3c(-c4cccnc4)nnc3s2)cc1`, in [1], the cell count is 508. Besides, the inhibition is -7.3% (inactive) in experiment [1]; -247% (inactive) in experiment [3]; -6.06% (inactive) in [5]; 128% (active) in experiment [10]; 49.1% (inactive) in experiment [11]; 7.63% (inactive) in experiment [12]. Further, in [2], the inhibition of aggregation is -31.1% (inactive). Moreover, the nuclei count in [2] turned out to be 10%; in experiment [3], 120%. The z-score in [4] (setting [13]) is 0.463; in experiment [4] (setting [14]) it was -0.276; in experiment [4] (setting [15]), 0.497. Besides, in experiment [6], the fluorescence slope was -0.39 (inactive). Besides, the NADPH fluorescence slope in [7] is -8.4e-05 (inactive). The slope in experiment [8] was 0.00633 (inactive). Besides, in experiment [9], the compound was classed as inactive.

Consider `CC(=O)OCC(=O)[C@@]1(OC(C)=O)[C@@H](C)C[C@H]2[C@@H]3C[C@H](F)C4=CC(=O)C=C[C@]4(C)[C@@]3(F)[C@@H](O)C[C@@]21C`, for which the cell count in [1] came to 659. Also, the inhibition is -5.5% (inactive) in experiment [1]; -71.2% (inactive) in experiment [3]; 29.1% (inactive) in [5]; 3.31% (inactive) in experiment [10]; 4.93% (inactive) in experiment [11]; 44.4% (inactive) in experiment [12]. Also, the inhibition of aggregation in experiment [2] was -7.2% (inactive). Besides, the results for the nuclei count in [2] and in experiment [3] were 68.3% and 116%, respectively. Further, the z-score in experiment [4] (setting [13]) was 1.64; in experiment [4] (setting [14]), -1.42; in experiment [4] (setting [15]) it was -1.55. Also, the fluorescence slope in [6] was -0.482 (inactive). Also, in experiment [7], the NADPH fluorescence slope is -7.3e-05 (inactive). Also, in experiment [8], the slope is 0.00497 (inactive). In addition, in experiment [9], the outcome was inactive.
